These results are taken from ChEMBL document CHEMBL3433997, “St. Jude Leishmania screening dataset” (2016).

Assay type in all cases: functional
The target of assay [1] is Solute carrier family 2, facilitated glucose transporter member 1 (Homo sapiens) (UniProt P11166). Briefly: ST_JUDE_LEISH: Cytotoxicity at 2uM final concentration against transgenic Leishmania Mexicana promastigotes LmGLUT1 that are glucose transport deficient and complemented with the human glucose transporter GLUT1. Activity is measured by DNA content using SYBR green in vitro.

Assay [2] addresses Hexose transporter 1 (Plasmodium falciparum) (UniProt O97467). Briefly: ST_JUDE_LEISH: Cytotoxicity at 2uM final concentration against transgenic Leishmania Mexicana promastigotes LmPfHT that are glucose transport deficient and complemented with the Plasmodium falciparum hexose transporter. Activity is measured by DNA content using SYBR green in vitro.
Assay [3] addresses Glucose transporter (Leishmania mexicana) (UniProt O61059). Briefly: ST_JUDE_LEISH: Cytotoxicity at 2uM final concentration against transgenic Leishmania Mexicana promastigotes LmGT2 that are glucose transport deficient and complemented with the L. Mexicana glucose transporter 2. Activity is measured by DNA content using SYBR green in vitro.

Chain of Solute carrier family 2, facilitated glucose transporter member 1 (Homo sapiens) (P11166 whole entry): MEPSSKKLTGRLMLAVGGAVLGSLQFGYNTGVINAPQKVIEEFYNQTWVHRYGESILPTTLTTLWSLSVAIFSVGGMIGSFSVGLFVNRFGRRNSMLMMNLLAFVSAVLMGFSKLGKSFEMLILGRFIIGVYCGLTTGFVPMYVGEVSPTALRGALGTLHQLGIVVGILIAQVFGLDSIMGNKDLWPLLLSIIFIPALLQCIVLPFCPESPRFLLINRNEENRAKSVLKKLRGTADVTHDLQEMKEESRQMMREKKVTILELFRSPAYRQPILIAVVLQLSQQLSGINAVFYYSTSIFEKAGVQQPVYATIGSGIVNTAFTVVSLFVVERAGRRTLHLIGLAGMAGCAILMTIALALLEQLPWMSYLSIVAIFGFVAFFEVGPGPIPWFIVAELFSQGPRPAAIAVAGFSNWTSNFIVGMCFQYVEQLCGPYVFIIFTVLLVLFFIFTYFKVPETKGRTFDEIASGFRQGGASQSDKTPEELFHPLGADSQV

On to `COc1cc(CCCON2C(=N)N=C(N)NC2(C)C)cc(OC)c1OC`, for which the inhibition in assay [1] is 1.04%; in assay [2], -0.26%; in assay [3], 1.06%.
`CCCNC(=O)Nc1cc2cc(-c3ccc(CN4CCCC4)cc3)ccc2n2c(C)nnc12`: the inhibition is 4.57% in assay [1], 3.01% in assay [2] and -1.87% in assay [3].
For `CN(C)CCOc1cc(NC(=O)Nc2ccc(-c3ccncc3)c3ccccc23)ccc1I`, the inhibition in assay [1] was 6.39%; in assay [2] it was 8.78%; in assay [3] it was 1.62%.
Regarding `Clc1ccc(Cc2nc3ccccc3[nH]2)cc1Cl`, the inhibition in assay [1] was 4.81%; in assay [2], 4.08%; in assay [3] it was 4.23%.
The matching figures for `O=C(Cc1ccccc1)NC(CCN1CCC(O)(c2cccc(C(F)(F)F)c2)CC1)c1ccc(Cl)c(Cl)c1` (stereo not drawn): 4.97%, 1.61% and 0.53%.
The matching figures for `CCCCCCNC[C@@H](O)[C@H](Cc1ccccc1)NC(=O)c1cc(NCC)cc(N2CCCCS2(=O)=O)c1`: 1.43%, 1.73% and 5.06%.
The matching figures for `CSc1sc(NC(=O)Nc2cccc(C(F)(F)F)c2)cc1C#N`: 1.55%, 1.51% and 1.15%.
Turning to `CC1CCc2c(C(=O)N3CCc4ccccc4C3)csc2C1` (stereo not drawn), the figures for the inhibition in assay [1], in assay [2] and in assay [3] were 1.39%, 0.87% and 0%, respectively.
In the case of `CCCNCc1ccc(-c2ccc(CN(CCOC)C(=O)c3cnc(C)cn3)cc2)nc1`, the inhibition in assay [1] is -0.38%; in assay [2] it was 0.25%; in assay [3] it was 0.24%.
For `CC(C)CN1C(=O)c2ccccc2C(C(=O)Nc2cccc(C#N)c2)C1c1cccs1` (stereo not drawn), the figures for the inhibition in assay [1], in assay [2] and in assay [3] were -0.23%, -1.39% and -1%, respectively.
The matching figures for `O=S(=O)(NCCN1CCCC1)c1ccc(-c2ccccc2CNC2Cc3ccccc3C2)cc1`: 66.1%, 67.7% and 50.5%.
Regarding `O=C(NCCCN1CCOCC1)c1cccc(Nc2nccc(Nc3ccc(Oc4ccccc4)cc3)n2)c1`, the values for the inhibition in assay [1], in assay [2] and in assay [3] were 2.39%, -0.18% and -0.86%, respectively.
`Oc1ccc(CCNCCCCCCNCCCc2ccc(Cl)cc2)cc1O`: the figures for the inhibition in assay [1], in assay [2] and in assay [3] were 2.83%, 4.13% and 4.05%, respectively.
The matching figures for `CNc1c2c(nc3ccc(NC(=O)CCCCCCc4ccccc4)cc13)CCCC2`: 5.72%, 8.7% and 4.32%.
The matching figures for `O=C(Nc1ccc2c(c1)CCN2C1CCN(Cc2ccc(C(F)(F)F)cc2F)C1)c1ccco1` (stereo not drawn): 1.38%, 0.47% and 1.6%.
The matching figures for `CCN(CC)CCN(Cc1ccc(-c2ccc(C(F)(F)F)cc2)cc1)C(=O)Cn1c(CCc2c(F)cccc2F)nc(=O)c2ccccc21`: 4.96%, 4.88% and 5.59%.
With `COc1ccc2nc(-c3cc(-c4ccc(NC(=O)CN5CCOCC5)cc4)cnc3N)[nH]c2c1`, the inhibition in assay [1] was found to be 17.5%; in assay [2] it was 44.4%; in assay [3], 11.7%.
The matching figures for `CCCCCCOc1ccccc1C(=O)NCCOc1ccc(Cl)cc1`: 3.58%, -1.45% and -1.97%.
For `O=C(/C=C/c1ccc(Cl)c(Cl)c1)NCCCCCN1CCC(NC(=O)Nc2ccccc2Cl)CC1`, the inhibition in assay [1] was found to be 0.63%; in assay [2] it was 0.55%; in assay [3], 0.27%.
The matching figures for `Fc1cccc(Cn2ncc3cc(Nc4ncnc5sc(C#Cc6ncc[nH]6)cc45)ccc32)c1`: -0.74%, 1.74% and -0.29%.
The matching figures for `Nc1nc(N)c2c(CCc3ccc(Cl)c(Cl)c3)cccc2n1`: 10.7%, 11.2% and 8.14%.
The matching figures for `CN1CCC(NCc2cccc(-c3cnc(NCc4ccccc4)nc3)c2)CC1`: 0.74%, 2.79% and 1%.
With `O=C(Cn1c(CCc2cccc(F)c2F)nc(=O)c2cccnc21)N(Cc1ccc(-c2ccc(C(F)(F)F)cc2)cc1)C1CCN(C2CCSCC2)CC1`, the inhibition is 3.24% in assay [1], 4.36% in assay [2] and 0.42% in assay [3].
As for `CCOc1cc(C(=O)Nc2ccccc2N2CCN(S(C)(=O)=O)CC2)cc(OCC)c1OCC`, the inhibition was determined as 3.72% in assay [1], 3.96% in assay [2] and 3.43% in assay [3].
The matching figures for `COc1ccc(CN2CCC(NCc3cccc(-n4ccnc4)c3)CC2)cc1`: 3.99%, 3.17% and 2.72%.
The matching figures for `COc1cc(C(=O)Nc2nc3ccccc3[nH]2)ccc1OCC(=O)Nc1cccc(C(F)(F)F)c1`: 2.59%, 2.67% and 1.11%.
In the case of `C=Cc1cc(NC(=O)N2CCc3cc(OC)c(C(F)(F)F)cc32)cc(-c2cccnc2)c1`, the inhibition in assay [1] was 4.52%; in assay [2] it was -1.84%; in assay [3] it was -1.09%.
For `Cc1cccc2nc(-c3ccc(-c4cccc(CNCc5cnn(-c6ccccc6)n5)c4)s3)[nH]c12`, the inhibition in assay [1] was 3.52%; in assay [2], 2.05%; in assay [3], 1.93%.
The matching figures for `O=C(Cc1cccc(Cl)c1)Nc1cccc(-c2c[nH]c3nc(Nc4cccc(O)c4)ncc23)c1`: 0.33%, 0.22% and -0.68%.
Take `COc1cccc(C(O)CNc2ccnc(Nc3ccc(Cl)cc3)n2)c1` (stereo not drawn): the results for the inhibition in assay [1], in assay [2] and in assay [3] were 6%, 5.73% and 1.85%, respectively.
Turning to `Cc1cccc(Cn2nc(-c3ccccc3)c(N3CCCCC3)cc2=O)c1`, the inhibition in assay [1] is 2.58%; in assay [2], 3.01%; in assay [3], -2.21%.
The matching figures for `CN1CCN(c2ccc(Nc3c4ccccc4nc4ccccc34)cc2)CC1`: 7.02%, 6.39% and 5.74%.
On to `O=C(NCCCNc1ccc2ccccc2n1)c1cc2c(Cl)cc(Cl)cc2[nH]1`, for which the inhibition in assay [1] was 0.34%; in assay [2], -0.36%; in assay [3], 2.17%.
The matching figures for `NCc1ccc(CNCc2cccc(-c3cccc(-c4nc5cc(F)ccc5[nH]4)c3)c2)cc1`: 9.71%, 9.36% and 8.54%.
The matching figures for `Cc1ccccc1Nc1cc(Nc2ccccc2C)c2ccccc2n1`: 42.9%, 42.2% and 16.1%.
The matching figures for `CC(CN(C)C)C(=O)Nc1ccc(-c2cccc(-c3nc4cc(C(F)(F)F)ccc4[nH]3)c2)cc1` (stereo not drawn): 1.9%, 1.89% and -2.14%.

The term inhibition denotes the relative decrease from the control value, in per cent.
